# Test results taken from PubChem BioAssay (Tox21).
# Inconclusive results are not listed. Entries that show only a call come without a potency. Values without a mark were called inactive. Calls of active or inactive are those of the source. The call rests on the fitted dose curve; in most records, active means well fitted activation curve with a large enough effect in the repeat runs; inconclusive means weak or mixed curves; inactive means flat fitted curve, though single readings scatter.
# Test: A CellTox Green Cytotoxicity Assay to monitor cytotoxicity in HEK293 cells - 8 hour (AID 1224884); further: nearly all actives have a fitted effect of over 35% in size
# Settings: CellTox Green fluorescence; series mostly up to 76.8 µM
# Excerpt: National Center for Advancing Translational Sciences [NCATS]
# NIH Chemical Genomics Center [NCGC]
# U.S. Environmental Protection Agency [EPA]
# National Institutes of Environmental Health Sciences [NIEHS]
# National Toxicology Program [NTP]
# Cell-based models are critical for drug discovery. Determining the natural cytotoxic effects resulting from test compounds is an essential research activity. A CellTox Green Cytotoxicity Assay to monitor cytotoxicity in real time of continues cell culture during 40 hours of the compound treatment was used to screen Tox21 10K library compounds in Hek293 cells. CellTox Green Cytotoxicity Assay is a nonlytic, homogeneous, biofluorescent method to measure cytotoxicity in cell culture after experimental manipulation. The assay system uses a proprietary asymmetric cyanine dye that is excluded from viable cells but preferentially stains the dead cell's DNA. […] Viable cells produce no appreciable increases in fluorescence. Therefore, the fluorescence signal produced by the binding interaction with dead cell DNA is proportional to cytotoxicity.
# The mixture of Hek293 cell suspension and reagents were dispensed at 600cells/6 ul/well in 1536-well tissue culture treated black solid bottom plates using a Multidrop dispenser. After the assay plates were incubated at a 37 C/5% CO2 incubator for 5 hours, 23 nL of compounds dissolved in DMSO, positive and negative controls was transferred to the assay plate by a pintool work station. The plates were incubated at 37 C for 40 hours. The fluorescence intensity were measured at 0h, 8h, 16h, 24h, 32h and 40h time points using ViewLux plate reader during compound treatment.
Compound,Potency,cytotoxicity increase
C[C@@H]1O[C@@H](O[C@@H]2[C@@H](O)[C@H](OCCc3ccc(O)c(O)c3)O[C@H](CO[C@@H]3O[C@H](CO)[C@@H](O)[C@H](O)[C@H]3O)[C@H]2OC(=O)/C=C/c2ccc(O)c(O)c2)[C@H](O)[C@H](O)[C@H]1O,inactive,–
NCCN1CCOCC1,inactive,–
CC(=O)NCc1c(I)c(NC(C)=O)c(I)c(C(=O)O)c1I,inactive,–
NCCS,inactive,–
Brc1ccc(-c2ccccc2)cc1,inactive,–
C[Si](C)=O,–,1.88% [at 6.97 µM]
N#Cc1ccc(C(=O)O)cc1,inactive,–
Cc1ccccc1N=O,inactive,–
Cc1ccccc1OCC(O)CO (stereo not given),inactive,–
CCCCCCN,inactive,–
CCCCNC1CC(C)(C)NC(C)(C)C1,inactive,–
CC(C)CC(=O)O,inactive,–
CCNC(=O)C1CC(C)CCC1C(C)C (stereo not given),inactive,–
CCN(CC)CC(=O)Nc1c(C)cccc1C,inactive,–
CN(C)c1ccc(C=O)cc1,inactive,–
CN1CCN(CC(=O)N2c3ccccc3C(=O)Nc3cccnc32)CC1,–,-1.13% [at 6.97 µM]
Cc1cc(Cl)c(C)cc1Cl,inactive,–
O=C(NCCc1c[nH]c2ccccc12)c1cccnc1,inactive,–
CCOC(=O)CC(=O)c1ccccc1,inactive,–
CC1(C)S[C@@H]2[C@H](N=CN3CCCCCC3)C(=O)N2[C@H]1C(=O)O,inactive,–

Compound,Potency,cytotoxicity increase
CC(C)(C)NC(N)=O,inactive,–
CCCCN,inactive,–
CC(=O)c1sc(C)nc1C,inactive,–
CCCCCCCC/C=C\CCCCCCCC(=O)OCCCC,–,-25.9% [at 15.8 µM]
COc1cc(NS(=O)(=O)c2ccc(N)cc2)nc(OC)n1,inactive,–
Nc1nnc(-c2cccc(Cl)c2Cl)c(N)n1,inactive,–
CN1C(C)(C)CCCC1(C)C,inactive,–
C=CCCCCCCCCCCCC,inactive,–
CC(=O)Nc1cccc(C)c1,inactive,–
CCOCCOC(=O)/C=C/c1ccc(OC)cc1,inactive,–
Oc1ccccc1-c1nnco1,inactive,–
COCCOCCOCCOCCO,inactive,–
COc1ccc2c(c1)C(=O)N(CCc1ccc(S(=O)(=O)NC(=O)NC3CCCCC3)cc1)C(=O)C2(C)C,inactive,–
N[C@@H](CCC(=O)N[C@@H](CS)C(=O)NCC(=O)O)C(=O)O,–,2.4% [at 15.8 µM]
CC(C)C(=O)OCc1cccc(OC(=O)[C@@H]2N3C(=O)[C@@H](NC(=O)Cc4ccccc4)[C@H]3SC2(C)C)c1,inactive,–
O=S(=O)(O)c1ccc2cc(O)c(S(=O)(=O)O)cc2c1,inactive,–
C=C(C)C(=O)OCc1ccccc1,inactive,–
OCCCCC(O)CO (stereo not given),inactive,–
CCOC(=O)[C@H](CCc1ccccc1)N[C@@H](C)C(=O)N1C(=O)N(C)C[C@H]1C(=O)O,inactive,–
C=C1CC/C=C(\C)CC[C@@H]2[C@@H]1CC2(C)C,inactive,–
